Screens as filed in PubChem.
G9a block: blocks human histone lysine methyltransferase G9a | hit rate 8.8% among 350,000 | G9a H3K9 monomethylation, AlphaScreen, 2 h | Potency, µM (doses to about 102 µM), for inactives: at the highest dose activity, negative = inhibition, usual class: inhibitors | AID 504332; note: % is set by controls: 0 for no effect and ±100 for the full control effect; nearly all actives have a fitted effect of over 75% in size
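G9a (20 nM) was preincubated 15 min with compound, then reacted 2 h at room temperature with 500 nM biotin-H3K9 peptide and 20 µM SAM. Monomethyl-H3K9 detected by AlphaScreen using anti-H3K9me1 antibody.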
HP1b chromo inh: HP1-beta chromodomain-methylated histone interaction inhibition | P83916 | AlphaScreen HP1-beta / biotin-H3K9me3 peptide binding | Potency, µM (series often up to 114 µM), without a hit: top-dose activity change, negative = inhibition, actives largely listed as inhibitors | hit rate 0.56% among 390,000 | AID 540317; note: nearly all actives have a fitted effect of over 70% in size
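AlphaScreen: HP1-beta (50 nM) preformed 30 min with biotin-H3(1-18)K9me3 peptide (50 nM) in PBS pH 7.4, 0.01% Tween-20. Compound added for 30 min at RT, then streptavidin donor/nickel chelate acceptor beads (10 ug/mL) for 30 min.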
TDP1 inh: inhibitors of human tyrosyl-DNA phosphodiesterase TDP1; Q9NUW8; hit rate 0.28% among 350,000; Potency, µM (doses to about 130 µM), for the others: at the highest dose activity change, negative = inhibition, hits mostly inhibitors; recombinant TDP1, AlphaScreen DNA substrate cleavage; AID 485290; note: % is set by controls: 0 for no effect and ±100 for the full control effect; nearly all actives have a fitted effect of over 40% in size
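Tdp1 1 nM final; 15 min RT w/ cpd; substrate 15 nM, 5 min; beads 10 ug/ml, 10 min; AlphaScreen read. Neg ctrl: no enzyme.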
Sfp PPTase inh: inhibitors of Bacillus subtilis Sfp phosphopantetheinyl transferase; Q9F4F7; Biochemical Sfp PPTase activity, qHTS; Potency, µM, for inactives: largest response in the series, negative = inhibition, most hits filed as inhibitors; hit rate 3.5% among 310,000; AID 1490;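 note: the enzyme is Sfp with the accession as filed and its product quenches rhodamine fluorescence; 0% = enzyme reaction without inhibitor and -100% = no enzyme wells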
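Step 1, compound plus 15 nM Sfp-PPTase, 15 min, room temperature. Step 2, add rhodamine-CoA (5 uM) and BHQ-2-YbbR (12.5 uM). Step 3, read 525/598 nm fluorescence at 0 and 30 min.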
BAZ2B inh: blocks human BAZ2B. AID 504333. hit rate 4.4% among 360,000. Q9UIF8. Potency, µM (titrated, usually from 114 µM), for inactives: top-dose activity change, negative = inhibition, actives largely listed as inhibitors. AlphaScreen BAZ2B-H3K14Ac peptide displacement; note: % is set by controls: 0 for no effect and ±100 for the full control effect; nearly all actives have a fitted effect of over 60% in size
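BAZ2B 50 nM plus b-H3(5-23)K14Ac 50 nM, PBS pH 7.4/0.01% Tween-20, 30 min RT; compound added (max 110 uM), 30 min RT; streptavidin donor/Ni-chelate acceptor beads 10 ug/mL final, 20 min dark; AlphaScreen read.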
JMJD2A Tudor: JMJD2A Tudor domain (human) inhibition. Potency, µM (series often up to 114 µM), inactives show top-dose activity change, negative = inhibition, usual class: inhibitors. AlphaScreen JMJD2A-Tudor / H3K4me3 peptide binding. AID 504339. hit rate 4.4% among 390,000. O75164; note: % is set by controls: 0 for no effect and ±100 for the full control effect; nearly all actives have a fitted effect of over 50% in size
Target sequence (O75164 whole entry, looked up, the tested form may be a part): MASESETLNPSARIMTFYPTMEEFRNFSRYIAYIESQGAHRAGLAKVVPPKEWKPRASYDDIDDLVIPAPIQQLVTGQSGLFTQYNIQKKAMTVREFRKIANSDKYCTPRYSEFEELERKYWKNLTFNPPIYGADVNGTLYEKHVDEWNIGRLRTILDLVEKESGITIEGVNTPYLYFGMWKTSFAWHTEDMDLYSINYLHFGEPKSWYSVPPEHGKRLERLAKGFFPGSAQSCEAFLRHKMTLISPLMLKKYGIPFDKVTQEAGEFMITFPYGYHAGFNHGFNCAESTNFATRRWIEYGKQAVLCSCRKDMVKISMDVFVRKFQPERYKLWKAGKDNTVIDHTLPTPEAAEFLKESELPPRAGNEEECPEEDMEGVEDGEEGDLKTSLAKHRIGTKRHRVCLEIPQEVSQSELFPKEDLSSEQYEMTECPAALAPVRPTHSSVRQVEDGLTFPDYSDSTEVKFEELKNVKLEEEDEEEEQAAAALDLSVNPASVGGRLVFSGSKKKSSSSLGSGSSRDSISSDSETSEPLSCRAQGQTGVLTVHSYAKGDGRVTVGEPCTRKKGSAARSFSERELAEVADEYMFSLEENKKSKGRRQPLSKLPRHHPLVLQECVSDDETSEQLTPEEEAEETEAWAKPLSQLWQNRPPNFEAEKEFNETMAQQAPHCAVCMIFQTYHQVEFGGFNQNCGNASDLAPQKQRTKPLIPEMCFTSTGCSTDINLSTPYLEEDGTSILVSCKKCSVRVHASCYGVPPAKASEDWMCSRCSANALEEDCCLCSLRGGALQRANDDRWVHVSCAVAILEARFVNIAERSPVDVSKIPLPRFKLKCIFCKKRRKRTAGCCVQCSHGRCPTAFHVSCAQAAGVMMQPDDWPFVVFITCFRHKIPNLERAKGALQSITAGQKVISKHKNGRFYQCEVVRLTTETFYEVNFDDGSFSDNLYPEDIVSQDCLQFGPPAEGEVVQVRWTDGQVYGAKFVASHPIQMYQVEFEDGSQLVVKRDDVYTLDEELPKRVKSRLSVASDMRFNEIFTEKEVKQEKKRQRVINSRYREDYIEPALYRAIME
The depositor's hits bear a star; ? = inconclusive; . = not tested or not shown; [ ] = another dose, or the depositor's remark. Rows were chosen to be rich in hits. Some 12% of all compounds tested hit in one or more screens of this group. Calls come from the whole dose curve; as a rule, active = well fitted curve in the direction sought with a large enough effect; inconclusive = small, poorly fitted or top-dose-only effect, or another doubt; inactive = no such curve, though single readings can be large; an effect the other way counts as inactive or inconclusive. Potency is the fitted concentration of half-maximal effect.

SMILES	G9a block	HP1b chromo inh	TDP1 inh	Sfp PPTase inh	BAZ2B inh	JMJD2A Tudor
COc1cccc(NC(=O)C(=O)NCCc2csc3nc(-c4ccccc4C)nn23)c1	8%[59 µM]	33%[57 µM]	4%	.	6%	-5%
COC(=O)c1ccc(-n2cc(-c3ccc(OC)cc3)[nH]c2=S)cc1	1.1µM*	13%	3%	-23%	-10%	-16%
O=C(CSc1ncccn1)NCc1ccc(F)cc1	14%[59 µM]	31%	6%	10%	.	-7%
COc1cc(N/N=C/c2ccc(N(C)C)cc2)ncn1	-5%	23%	4%	2%	-34%	-28%
O=C(CCCN1C(=O)c2ccccc2C1=O)NC1=NCCS1	4%[59 µM]	24%	1%	-16%	-8%	32µM*
CC(C)C(NC(=O)c1ccccc1F)C(=O)NCc1ccc(F)cc1 (centres undefined)	8%	27%	4%	8%	0%	-1%
COC(=O)[C@@]1(Cc2ccc(OC)cc2)[C@H]2c3cc(C(=O)N(C)C)n(CCc4ccc(OC)c(Br)c4)c3C[C@H]2CN1C(=O)c1ccccc1	40µM*	.	3%	-7%	?	.
Cc1ccccc1N1CC(c2nnc(NC(=O)c3ccco3)s2)CC1=O (centres undefined)	8.9µM*	-6%	1%	.	?	-12%
O=C1CN(Cc2nc3cc(Cl)ccc3c(=O)[nH]2)CCN1	?	51%	.	3%	-17%	2.5µM*
O=C(CCN1C(=O)c2ccccc2C1=O)Nc1cccc(O)c1	5%	12%	.	-4%	-10%	5%
CC(OC(=O)Cc1n[nH]c(=O)c2ccccc12)C(=O)Nc1ccc(F)cc1Cl (centres undefined)	17%[0.501 µM]	23%	.	.	11%	-8%
CCCOc1ccc(OC(=O)c2c(-c3ccccc3Cl)noc2C)cc1	57%[59 µM]	78%	-5%	.	43%	64%
CC(C)c1ccc(/C=N/NC(=O)c2ccc(-n3cnnn3)cc2)cc1	-2%	10%	-11%	.	8%	-14%
CCCCn1c(CCC(=O)O)nc2cc(S(=O)(=O)N(C)C)ccc21	5%	18%	2%	13%	-11%	-1%
c1ccc(C2=Nc3ccccc3NC(c3ccccc3)C2)cc1 (centres undefined)	35µM*	21%	-6%	-28%	10%	0%
COc1ccc2c(c1)N(C[C@@H](C)CN(C)C)c1ccccc1S2	7.9µM*	.	13%[21 µM]	4%	.	.
CCOC(=O)c1c(-c2ccccc2)csc1NC(=O)/C(C#N)=C/c1ccc(OC)c(OC)c1	4%[59 µM]	22%	5%	9%	0%	-10%
CCOC(=O)c1ccc(NC(=O)CSc2nnc(CNC(=O)c3ccc(OC)cc3)n2CC)cc1	1%[59 µM]	38%	8%	.	-22%	2%
CCOc1c(C=C(C#N)C#N)c2ccccc2n1CC	10µM*	21%	8%	50µM*	-39%	?
CCOC(=O)c1c(C)[nH]c(C(=O)OC)c1CCC(=O)OC	-39%[12.7 µM]	4%	12%	-4%	?	-15%
O=C(CSc1n[nH]c(-c2ccncc2)n1)Nc1ccccn1	?	19%	2%	-11%	?	56µM*
Cc1nc(N2CCOCC2)c2c(C(=O)N3CCN(c4ccccc4F)CC3)c(C)oc2n1	-30%[59 µM]	52%	0%	.	9%[57.1 µM]	-8%
COc1cccc(OC)c1OCCCCCc1c(C)n[nH]c1C	50µM*	33%	3%	7%	-8%	-4%
COc1ccc2nc3c(cc2c1)c(NC(=O)CC(C)C)nn3CC(C)C	28%	45%	.	4%	19%	14%
Cc1cccc(C(=O)n2cnnc2N)c1	22µM*	33%	4%	7%	-27%	-4%
SMILES	G9a block	HP1b chromo inh	TDP1 inh	Sfp PPTase inh	BAZ2B inh	JMJD2A Tudor
Cc1ccc(-n2cc(C(C)(C)C)[nH]c2=S)cc1	-12%[2.33 µM]	?	9%	-13%	?	45µM*
Cc1cccc(NC(=O)CNC(=O)CCNC(=O)c2ccc(C(C)(C)C)cc2)c1C	3%[12.7 µM]	36%	1%	.	6%	-4%
Cc1ccccc1OCC(O)CN1CCN(CCN2C(=O)c3cccc4cccc(c34)C2=O)CC1 (centres undefined)	79µM*	-24%	-3%	12%	?	?
Cc1cccc2sc(N(Cc3cccnc3)C(=O)CCS(=O)(=O)c3ccccc3)nc12	-19%[59 µM]	28%	3%	.	-6%	-19%
CC(=O)c1ccc(NC(=O)Cn2ncc3c4ccccc4n(Cc4ccccc4)c3c2=O)cc1	7%[59 µM]	10%	0%	.	-3%	-17%
CN(C)c1ccc(C(CNC(=O)Cc2ccc(Cl)cc2)N2CCOCC2)cc1 (centres undefined)	?	-1%	1%	.	?	-32%
CC(CNC(=O)c1nnc(Cc2ccc(F)cc2)o1)c1ccccc1 (centres undefined)	-19%[59 µM]	4%	-4%	.	-34%	-4%
CCN=C(NS(=O)(=O)c1ccc(Br)cc1)c1ccc(Cl)cc1	15%	45%	2%	22%	-16%	-3%
COc1ccccc1OCCC(=O)Nc1nc(C)cs1	-1%	39%	-1%	13%	-25%	-16%
CCOc1ccc(C(=O)Nc2nc(-c3ccc(Br)cc3)ns2)cc1	8%[59 µM]	66%	3%	.	1%	-1%
COc1ccc(N=Cc2cc(Cc3ccccc3Cl)cc([N+](=O)[O-])c2O)cc1OC	40µM*	-14%	8%	8%	?	?
O=C(O)c1ccc(N2Cc3ccccc3C2)cc1O	8.9µM*	1%	-7%	-15%	?	?
Cn1c(=O)c([N+](=O)[O-])c(NCCCn2ccnc2)c2ccccc21	.	25%	5%	11%	-7%	-5%
S=C(NCc1ccccn1)Nc1ccccc1	19%[59 µM]	34%	4%	1%	79µM*	-2%
O=C(CS(=O)(=O)Cc1ccccc1)Nc1nnc(C2CCCCC2)s1	56µM*	16%	5%	-7%	-6%	-17%
